Source: PubChem BioAssay (several laboratories)
Hits are enriched below; roughly 1.6% of the tested compounds scored in any of these assays.
Rce1 inhib – yeast Rce1p protease inhibitors, primary screen, biochemical, fluorescence, cell-free homogeneous | yeast membranes, quenched prenylated peptide cleavage fluorescence | CAAX prenyl protease 2 (Saccharomyces cerevisiae (strain ATCC 204508 / S288c)), Q03530 | calls only | 290,000 tested, 0.27% active;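 active means fall in fluorescence gain of 50% or more versus controls, with final raw signal at or below 3038400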
NPR1 activator – GC-A stimulated cGMP production enhancers – HEK293 GC-A cells, cGMP TR-FRET, EC30 ANP, primary screen | AID 1671463, 2021 | 370,000 tested, 0.14% active | activation, % at 10 µM | 0% at EC30 ANP, 100% saturating ANP | Atrial natriuretic peptide receptor 1 (Homo sapiens), P16066; in the data active means activation above about 40%
V-ATPase pH – regulators of yeast V-ATPase proton pumping, primary screen, pHLuorin cytosolic pH fluorescence; S. cerevisiae; 350,000 tested, 0.37% active; response, % at 10 µM; in the data active means response mostly above about 7.3%, no sharp cut-off; inactive means mostly below about 5.4%; further: actives read high
Efflux pump mplx – inhibitors of Candida efflux pumps in yeast, primary screen, S. cerevisiae, Nile Red, multiplex; S. cerevisiae Candida pump triplex; inhibition, % at 10 µM; 330,000 tested, 0.44% active;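 active means plate passing quality check with inhibition over a set limit, or well fluorescence over plate mean plus 4 SD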;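 further: Nile Red retained in pooled yeast measured as flow cytometry median fluorescence; higher means more Nile Red kept so more efflux inhibition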
NSD2 HMT inh – NSD2 histone methyltransferase inhibitors, primary screen, biochemical, AlphaScreen, single concentration, set 2; NSD2 peptide methylation, 120 min; 310,000 tested, 0.54% active; AID 743445, 2014; Histone-lysine N-methyltransferase NSD2 (Homo sapiens), O96028; inhibition, % at 12.5 µM; in the data active means inhibition above about 50%
Target sequence (O96028 whole entry, looked up): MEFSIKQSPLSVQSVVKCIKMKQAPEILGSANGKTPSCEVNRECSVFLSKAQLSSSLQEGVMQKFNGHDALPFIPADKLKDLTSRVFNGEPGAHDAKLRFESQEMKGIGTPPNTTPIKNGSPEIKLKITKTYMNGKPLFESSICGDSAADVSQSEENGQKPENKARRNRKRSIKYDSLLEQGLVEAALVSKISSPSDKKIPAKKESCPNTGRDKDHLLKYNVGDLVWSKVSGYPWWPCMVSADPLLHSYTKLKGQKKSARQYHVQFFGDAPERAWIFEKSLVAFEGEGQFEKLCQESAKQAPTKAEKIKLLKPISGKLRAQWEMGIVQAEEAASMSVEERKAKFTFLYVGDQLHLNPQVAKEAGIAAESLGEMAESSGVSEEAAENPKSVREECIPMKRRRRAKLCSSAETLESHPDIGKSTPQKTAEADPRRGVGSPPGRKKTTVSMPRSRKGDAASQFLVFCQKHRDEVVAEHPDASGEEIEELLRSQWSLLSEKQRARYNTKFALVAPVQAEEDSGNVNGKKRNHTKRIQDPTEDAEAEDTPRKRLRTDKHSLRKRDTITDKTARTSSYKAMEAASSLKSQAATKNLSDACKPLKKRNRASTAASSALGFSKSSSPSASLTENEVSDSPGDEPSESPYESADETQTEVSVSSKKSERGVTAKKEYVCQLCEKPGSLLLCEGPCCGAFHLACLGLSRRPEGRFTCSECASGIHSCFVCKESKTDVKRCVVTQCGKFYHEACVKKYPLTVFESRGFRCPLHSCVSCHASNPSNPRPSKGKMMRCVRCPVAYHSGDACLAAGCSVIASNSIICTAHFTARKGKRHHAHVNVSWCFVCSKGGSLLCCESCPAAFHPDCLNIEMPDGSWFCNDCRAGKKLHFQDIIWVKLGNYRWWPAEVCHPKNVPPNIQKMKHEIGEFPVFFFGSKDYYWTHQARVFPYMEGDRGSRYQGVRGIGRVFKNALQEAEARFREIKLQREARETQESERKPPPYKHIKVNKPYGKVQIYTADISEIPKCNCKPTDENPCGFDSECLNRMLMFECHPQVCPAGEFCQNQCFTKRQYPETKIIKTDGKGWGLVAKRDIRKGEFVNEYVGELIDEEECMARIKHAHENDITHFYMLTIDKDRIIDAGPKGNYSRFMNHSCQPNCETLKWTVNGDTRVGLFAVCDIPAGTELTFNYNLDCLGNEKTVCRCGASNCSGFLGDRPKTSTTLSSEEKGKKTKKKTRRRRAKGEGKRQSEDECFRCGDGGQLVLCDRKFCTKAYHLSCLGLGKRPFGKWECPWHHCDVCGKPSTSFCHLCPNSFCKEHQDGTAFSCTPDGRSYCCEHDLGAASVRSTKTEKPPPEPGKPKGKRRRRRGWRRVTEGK
NPR2 activator – human GC-B receptor activators, primary screen, HEK293 GC-B cells, cGMP TR-FRET, EC30 CNP. Atrial natriuretic peptide receptor 2 (Homo sapiens), P20594. 0% at EC30 CNP, 100% saturating CNP. activation, % at 10 µM. 370,000 tested, 0.11% active. AID 1920062, 2024;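 active means activation at 10 µM reaching about 35% in either raw or pattern-adjusted values, limit read from the data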
AlphaScreen art – AlphaScreen signal interference with preloaded methylated product, dose response, artefact control for NSD2 inhibitor project, biochemical, cherry-picked samples. shares compounds with NSD2 HMT inh. AlphaScreen artifact counterscreen, preloaded methylated H4 peptide. AC35, µM (doses to about 10 µM). 1,500 tested, 9.4% active. AID 1053174, 2014; call rule not given here
A number is an active result; – = inactive; · = no result given.

SMILES	Rce1 inhib	NPR1 activator	V-ATPase pH	Efflux pump mplx	NSD2 HMT inh	NPR2 activator	AlphaScreen art
CC(C)(C)c1cc(C(=O)N/N=C/c2ccncc2)n[nH]1	–	–	–	–	54.9	–	–
CC(=O)NC1=NC(=O)/C(=C/c2cc(C)n(-c3cccc(C(=O)O)c3)c2C)S1	–	–	–	·	131.2	–	–
CCOc1cc(N2CCOCC2)c(OCC)cc1NC(C)C(=O)N1CCN(CC)CC1 (stereo not given)	–	–	–	·	90	–	–
CCN(CC)Cc1c(O)c(Cl)cc2c(C)cc(=O)oc12	–	–	–	·	112	–	–
O=C(Nc1sc2c(c1-c1nc3ccccc3s1)CCNC2)C(F)(F)F	·	–	·	·	–	–	·
Cc1ncoc1C(=O)N1CCCC(C(=O)c2cccc(OC(C)C)c2)C1 (stereo not given)	–	–	–	–	–	–	·
C=CCN1CCN(C(c2cccc(OC)c2OC)c2nnnn2CCC(C)C)CC1 (stereo not given)	–	·	–	–	97.9	·	–
CC1(C)CC(N=C2C=CC3=NC45CCCCC4CC4=C(CCCC4)N5C3=C2)CC(C)(C)N1 (stereo not given)	·	·	·	·	64	·	–
COc1ccc(C(=O)Nc2c3c(nn2-c2ccc(Cl)cc2)CS(=O)(=O)C3)cc1	–	–	–	–	69	–	–
Cc1cc([N+](=O)[O-])cc2ncccc12	–	–	–	–	–	–	·
CCOC(=O)c1sc2nc(C)nc(NC3CCC(O)CC3)c2c1C (stereo not given)	–	–	–	–	90.6	–	–
C/C(C/C(C)=C1/SC(=S)NC1=O)=C1\SC(=S)NC1=O	·	–	–	·	132	–	–
COc1ccccc1NC(=O)c1ccccc1NS(=O)(=O)N1CCCC1	–	–	–	–	83.0	–	–
O=C1c2cccc(Cl)c2C(=O)c2c1cccc2N1CCCC1	–	–	–	–	74	–	1.1µM
O=C(CN1CCc2onc(-c3ccc(-n4cc(C5=CCCCC5)nn4)cc3)c2C1=O)N1CCOCC1	·	–	·	·	·	–	·
C=CCCC1(CCC)C(=O)/C(=C(\O)c2ccccc2)C(=O)C(CCC)=C1OC (stereo not given)	·	–	·	·	·	–	·
CCc1ccccc1NC(=O)CSc1nc2n[nH]c(C)c2c(=N)n1-c1cccc(OC)c1	–	–	–	–	57.5	–	–
COc1cccc(OC)c1C(=O)NC(=S)Nc1ccc2c(c1)C(=O)N(C)C2=O	–	–	–	–	–	–	·
N=C1/C(=C\c2ccc(Br)o2)C(=O)N=C2SC(CC(=O)N3CCCCC3)=NN12	–	–	–	–	67	–	–
CCOC(=O)N1C(=O)C[C@](Sc2ccc(OC)cc2)(C(=O)N(C)C)[C@H]1c1ccc(OC)cc1	·	–	·	·	·	–	·
CC[n+]1ccc(/C=C/c2ccc(N(C)C)cc2)c2ccccc21	·	–	–	·	94	–	8.7µM
Nc1ccc(N=Nc2ccccc2O)c(N)c1	–	–	–	–	54	–	–
CNCc1ccccc1Sc1cc(O)ccc1O	·	–	–	–	–	–	·
CNc1ccc(Br)cc(C(=O)/C=C/c2ccc(OC)cc2)c1=O	–	–	–	–	66	–	–
COc1ccc(C(=O)N2CCC(Oc3cccnc3)CC2)c(OC)c1	·	–	·	·	·	–	·
SMILES	Rce1 inhib	NPR1 activator	V-ATPase pH	Efflux pump mplx	NSD2 HMT inh	NPR2 activator	AlphaScreen art
Nc1c2c(nc3ccccc13)N(c1ccccc1)CC2	–	–	–	–	–	–	·
Cc1nn(-c2ccccn2)c2c1C(=O)C(Br)CC2 (stereo not given)	·	·	–	·	100	·	–
CN1CCCCc2c1nc1ccccc1c2N (tested in a mixture with another compound)	–	–	–	–	82.9	–	–
CC(C)n1nc(C(=O)Nc2nnc(C3CC3)s2)c2ccccc2c1=O	–	–	–	–	–	–	·
O=C(CC1(O)C(=O)Nc2cc(Cl)cc(Cl)c21)c1ccncc1 (stereo not given)	–	–	–	–	96.7	–	–
Cc1c[nH]c2cccc(-c3ccc(Cl)cc3Cl)c12	·	–	·	·	·	–	·
O=C1NC(c2cccc3ccccc23)Nc2ccccc21 (stereo not given)	·	–	–	·	–	–	·
CC(C)(C)c1ccc(S(=O)(=O)N2CCCC2C(=O)N2CCN(c3ccccc3)CC2)cc1 (stereo not given)	·	–	·	·	·	–	·
COc1ccc2c(c1)CNC2CS(=O)(=O)NCC(C)C (stereo not given)	·	–	·	·	·	–	·
CC(/C=C1\SC(=S)N(CCC(=O)Nc2ccccc2O)C1=O)=C\c1ccccc1	–	–	–	–	–	–	·
CCOc1ccc(CCNC(=O)c2cc3ccsc3n2C)cc1OC	·	–	·	·	·	–	·
COc1ccc(C2C(C(=O)Nc3ccc(Cl)cc3)CCC(=O)N2c2ccc(OC)cc2)cc1 (stereo not given)	·	–	·	·	–	–	·
CCn1c(/C=C/c2c[nH]c3ccccc23)nc2ccccc2c1=O	–	–	–	–	–	–	·
C=CCN(Cc1ccccc1)C(C#CC(=C)C)Cc1ccccc1 (stereo not given)	·	–	·	·	·	–	·
O=C(c1cccs1)C1CCN(c2ncnc3sccc23)CC1	·	–	·	·	·	–	·
CCCn1c2c(c(O)c(C(=O)NCCCN(CC)CC)c1=O)CCCC2	–	–	–	–	58.9	–	–
CCOC(=O)[C@@]12CCCC=C1N(CCc1ccc(Cl)cc1)C(=O)[C@H]2CC(=O)NCc1cccc(C(F)(F)F)c1	·	–	·	·	·	–	·
O=C1c2ccccc2C(=O)c2cc(N3CCCCC3)ccc21	·	–	–	·	–	–	·
O=[N+]([O-])c1ccc(N(CC(O)CN2CCCCC2)S(=O)(=O)c2ccccc2)cc1 (stereo not given)	–	–	–	–	67.7	–	–
C=CCN1C(=O)[C@@H](CC(=O)N2CCSCC2)[C@]2(C(=O)OCC)CCCCC/C=C/12	·	–	·	·	·	–	·
O=C(CSc1nnc(-c2cccnc2)n1-c1ccccc1)Nc1cccc2ccccc12	·	–	·	·	–	–	·
CC(C)CNC(=O)c1cnn2c(C(F)(F)F)cc(C(F)(F)F)nc12	–	–	–	–	53.5	–	–
COc1ccc(NS(=O)(=O)c2cc(NC(=O)COc3ccccc3)ccc2N2CCOCC2)cc1	·	–	–	–	60	–	–
CN1CC2(Cc3c1ccc1ccccc31)C(=O)OC(C)(C)OC2=O	–	–	–	–	86.6	–	–
CCOC(=O)Cn1cc(CN2C(C(=O)OC)CN(Cc3ccc(Cl)cc3)CCS2(=O)=O)nn1 (stereo not given)	·	–	·	·	·	–	·
Cc1ccc(CN2C(=O)N/C(=C\c3cccn3-c3cccc(C(=O)O)c3)C2=O)cc1	–	–	–	–	59.3	–	–
Cc1cccc(/C=N/NC(=O)C(C)Nc2cccc3ccccc23)n1 (stereo not given)	–	–	–	–	103	–	–
